# Screens: PubChem BioAssay, National Center for Advancing Translational Sciences (NCATS)
# Resorufin fluor = compound fluoresces in the resorufin spectral region; Compound fluorescence, resorufin region 547/598 nm, buffer; active compounds read high; max dye-equivalent concentration, M; 0.04% of 59,000 active; AID 588
#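 Tris 100 mM pH 8.0; compound added, 15 min RT; CCD imager read, ex 547 nm/em 598 nm; signal normalized to resorufin standard curve (six concentrations per plate) as dye-equivalent concentration.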
# Rhodamine autofl = compound autofluorescence in rhodamine spectral region | max dye-equivalent concentration, M | Rhodamine-region fluorescence, 547/598 nm, Tris buffer; active compounds read high | 0.05% of 59,000 active | AID 594; in the data active means max dye-equivalent concentration above about 11 nM; inconclusive means between about 1.1 nM and that limit
#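 Intensities are converted to rhodamine-equivalent concentration using a six-point rhodamine standard on each plate. Compounds sit 15 min at room temperature in 100 mM Tris buffer, pH 8.0; read uses the 547/598 nm excitation/emission pair.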
# Fluorescein fluor = compound fluoresces in the fluorescein spectral region. Compound autofluorescence, 480/540 nm, fluorescein-equivalent; active compounds read high. max fluorescein-equivalent concentration, M. 0.91% of 59,000 active. AID 593; in the data active means max fluorescein-equivalent concentration above about 10 nM; inconclusive means between about 1.1 nM and that limit
#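 Each compound is tested across a concentration series in 100 mM Tris buffer at pH 8.0. After 15 min at room temperature, plates are imaged with 480 nm excitation and 540 nm emission filters, and intensities are converted to fluorescein-equivalent values.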
# A647 autofl = compound autofluorescence in A647 spectral region; AID 592; Compound fluorescence, A647 channel (570/671 nm), Tris buffer; 59,000 tested, under 10 active; max dye-equivalent concentration, M;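 further: values scaled relative to a standard on each plate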
#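 Spectral profiling of library compounds in pH 8.0 Tris: 15 min room-temperature incubation, single ex/em pair (570/671 nm), response normalized to Alexa 647 equivalents.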
# Texas Red fluor = compound fluoresces in the Texas Red spectral region. Compound fluorescence, Texas Red channel, 547/618 nm; active compounds read high. 0.06% of 59,000 active. max dye-equivalent concentration, M; in the data active means max dye-equivalent concentration above about 10 nM; inconclusive means between about 1.1 nM and that limit
#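 Compound fluorescence was read after 15 min at room temperature in 100 mM Tris, pH 8.0, using 547 nm excitation and 618 nm emission across a concentration series. It was expressed as Texas Red dye-equivalent concentration from an on-plate standard curve.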
# A488 autofl = A488 region autofluorescence. compound autofluorescence, A488 spectral region, dye equivalency; Compound Type: qHTS ECL - MLSMR. max dye equivalency, M. 0.1% of 59,000 active. AID 591
#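 Compounds pin-transferred into 100 mM Tris buffer, pH 8.0, incubated 15 min at room temperature, then imaged with 480 nm excitation/540 nm emission filters. Fluorescence converted to Alexa 488 dye-equivalent concentration via an on-plate six-point A488 standard curve.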
# Numbers without * were called inactive; i = inactive; ? = inconclusive; ! = a repeat was not active. A selection: hits, their analogues and other compounds. The true share with any hit is near 0.95%. Unless noted, how the calls were made is not given here.
SMILES,Resorufin fluor,Rhodamine autofl,Fluorescein fluor,A647 autofl,Texas Red fluor,A488 autofl
COc1ccc(CNC(=O)c2cc3c(=O)n4ccccc4nc3n(Cc3ccco3)c2=N)cc1,i,i,1.95e-08M*,3.68e-08,i,i
Nc1ncnc2c1nc(Br)n2[C@@H]1O[C@H]2COP(=O)(O)O[C@@H]2[C@H]1O,i,i,i,1e-09,i,i
Cc1cccc(CNc2ncncc2-c2ccc(C(=O)N(C)C)cc2)c1,i,i,i,1e-09,i,i
CC(CC(=O)O)(CC(=O)O)c1ccccc1,i,i,?,3.85e-08,i,i
COc1[nH]c(/N=C/c2ccccc2)c(C#N)c1C#N,?,?,3.58e-08M*,8e-09,?,?
COC(=O)[C@H](N)Cc1ccc(Cl)cc1,i,i,i,1.8e-09,i,i
CCOC(=O)CNC(=O)c1cc(-c2ccc3c(c2)OCCO3)oc1C,i,i,4.52e-08M*,5.5e-09,i,?
CN1CCN(C(=O)CSc2nc(-c3cccs3)cc(-c3cccs3)c2C#N)CC1,i,i,2.04e-08M*,2.6e-08,?,i
O=[N+]([O-])c1ccc(S(=O)(=O)Cc2ccccc2)c2nonc12,i,i,?,1e-09,i,i
CN1C[C@H](C(=O)N[C@]2(C)O[C@@]3(O)[C@H]4CCCN4C(=O)[C@@H](Cc4ccccc4)N3C2=O)C[C@H]2c3cccc4[nH]cc(c34)C[C@@H]21,i,i,?,2.8e-09,i,i
COc1cccc(NS(=O)(=O)c2ccc3c(c2)n(C)c(=O)c(=O)n3C)c1,i,i,i,1e-09,i,i
O=C(O)COCCN1CCN([C@@H](c2ccccc2)c2ccc(Cl)cc2)CC1,i,i,i,3.3e-09,?,i
CCN(CC)CCCn1c(=S)[nH]c2ccccc2c1=O,i,i,i,1.5e-09,i,i
Cc1ccc(/C=C/C2=Cc3c(sc(NC(=O)CSc4n[nH]c(N)n4)c3C#N)C(C)(C)C2)o1,2.41e-08M*,2.77e-08M*,1.18e-07M*,3.88e-08,5.86e-08M*,?
O=C(CCC1COc2ccccc2O1)Nc1cccnc1 (stereo not drawn),i,i,1.73e-08M*,1.96e-08,i,i
C=CCN1CCc2c(cc(O)c(O)c2Br)[C@H](c2ccccc2)C1,i,i,i,1e-08,i,i
Cc1ccc(C2NC(=O)c3ccccc3N2)s1 (stereo not drawn),i,i,i,2.4e-09,?,i
CO/N=C(\C(=O)N[C@@H]1C(=O)N2C(C(=O)O)=C(CSc3nc(=O)c(O)nn3C)CS[C@@H]12)c1csc(N)n1,i,i,?,1e-09,i,i
c1ccc(CC2CCN(c3nc4ccccc4n4nnnc34)CC2)cc1,i,i,?,3.27e-08,i,i
CC(C)c1nnc(NC(=O)CCC(=O)NCc2ccc3c(c2)OCO3)s1,i,i,1.28e-07M*,2.2e-09,i,?
COc1ccc(N=c2oc3cc(O)ccc3cc2C(=O)NCC2CCCO2)c(OC)c1 (stereo not drawn),i,i,1.37e-08M*,2.59e-08,i,i
CCCCOc1ccc(-c2c(C#N)c(N)nc(SCC(N)=O)c2C#N)cc1,i,?,1.01e-08M*,3.5e-08,?,i
Cc1ccc(S(=O)(=O)c2cc3c(=O)n4ccccc4nc3n(Cc3ccco3)c2=N)cc1C,i,i,1.24e-08M*,4.08e-08,i,i
COc1ccc(NC(=O)N2CCC3(CC2)CCN(C(=O)c2ccncc2)CC3)cc1,i,i,i,1e-09,i,i
O=C1C2CC=C(Cl)CC2C(=O)N1CNc1ccccn1 (stereo not drawn),i,i,i,3.8e-09,i,i
SMILES,Resorufin fluor,Rhodamine autofl,Fluorescein fluor,A647 autofl,Texas Red fluor,A488 autofl
N=c1c(S(=O)(=O)c2ccccc2)cc2c(=O)n3ccccc3nc2n1Cc1ccco1,i,i,?,3.5e-09,i,i
Cc1cc2c(cc1C)NC(c1c(C)n(C)n(-c3ccccc3)c1=O)C1=C(CC(C)(C)CC1=O)N2 (stereo not drawn),i,i,4.33e-08M*,6e-09,?,?
Cc1ccc(-c2c3c(=O)n(C)c(=O)n(C)c3c3c(C)cc(C)nn23)cc1,i,i,1.28e-08M*,2.7e-08,?,i
CC(C)(C)c1cc(/C=C(\C#N)C(N)=S)cc(C(C)(C)C)c1O,i,i,2.76e-08M*,7.9e-09,i,i
Nc1cc(-c2ccncc2)c[nH]c1=O,i,i,1.08e-08M*,5.08e-08,i,i
Brc1ccc(-c2nnc3sc(CN4CCC5(CC4)OCCO5)cn23)cc1,i,i,1.14e-08M*,3.3e-09,i,i
Cc1cccc(-c2c3c(=O)n(C)c(=O)n(C)c3c3c(C)cc(C)nn23)c1,i,i,?,3.24e-08,i,i
N#Cc1c(N)sc(=S)c2c1CCCCC2,i,i,3.35e-08M*,1e-09,i,i
C[C@H]1CS(=O)(=O)CCN1/N=C\c1ccc([N+](=O)[O-])o1,i,i,i,2.4e-09,i,i
C=C1c2cccc(O)c2C(O)=C2C(=O)[C@@]3(O)C(O)=C(C(N)=O)C(=O)[C@@H](N(C)C)[C@@H]3[C@@H](O)[C@H]12,i,i,?,1e-09,i,i
C=C[C@H]1CN2CC[C@@H]1C[C@@H]2[C@@H](O)c1ccnc2ccc(OC)cc12,i,i,?,4.8e-08,i,i
Cc1cc(N=Cc2c(O)n(-c3ccc4c(c3)OCO4)c(=O)c3ccccc23)ccn1,i,i,?,2.3e-09,?,i
CCN(CC)c1ccc2cc(C(=O)Nc3ccc(-n4cnnn4)c(OC)c3)c(=O)oc2c1,i,i,6.71e-07M*,2.47e-08,i,3.42e-08M*
O=C1C=CC2=C3c4cc(O)c(O)cc4C[C@@]3(O)COC2=C1O,i,i,?,3.9e-09,?,i
CC(C)(CO[C@H]1C[C@H]2CC[C@@]1(C)C2(C)C)[N+](=O)[O-],i,i,?,5.97e-08,i,i
Nc1ccn([C@H]2CC[C@H](CO)O2)c(=O)n1,i,i,?,4.65e-08,i,i
C[C@@H]1c2ccccc2Cn2cc3c(c21)C(=O)c1cccc(OP(=O)(O)OCc2ccccc2)c1C3=O,i,i,8.57e-08M*,8.7e-09,i,?
COc1ccccc1C1C=C(c2ccc(Cl)cc2)Nc2nc(NS(C)(=O)=O)nn21 (stereo not drawn),i,i,1.49e-08M*,2.28e-08,?,i
COc1ccc(C(=O)Nc2nc(-c3cccs3)cs2)cc1,i,i,?,1.82e-08,i,i
O=C1c2cccc3c(N4CCCCC4)ccc(c23)C(=O)N1c1ccccn1,i,i,2.66e-07M*,2.3e-09,i,1.34e-08M*
